According to PubChem BioAssay AID624116 (National Center for Advancing Translational Sciences (NCATS), 2012):
Records with an inconclusive call do not appear. Calls of active or inactive are those of the source. Calls come from the whole dose curve; as a rule, active = well fitted activation curve with a large enough effect; inconclusive = small, poorly fitted or top-dose-only effect; inactive = no such curve, though single readings can be large or run the other way.

Assay: qHTS Assay for Rab9 Promoter Activators: Hit Validation Using Renilla Luciferase Read-Out for Rab9
Conditions: Huh7 Rab9 promoter Renilla luciferase reporter, 24 h; series mostly up to 76.9 µM
How it was run: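 Huh7 cells stably carrying promoter-luciferase reporter, exposed to compound for 24 h at 37 deg C. Luminescence read 10 min after adding luciferase detection reagent at room temperature.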
Potency is the fitted concentration of half-maximal effect.

Potency, active:
Cc1ccc(C2C3=C(CC(C)(C)CC3=O)N(CCN3CCOCC3)C3=C2C(=O)CC(C)(C)C3)cc1 20.7 µM

Potency, inactive:
COc1ccc(NC(=S)NNC(=O)c2cccs2)cc1, COCCNC(=O)CN1C(=O)NC(c2ccccc2)(c2ccccc2)C1=O, C=CCc1ccc(OCCOCCNCCOC)c(OC)c1, Cc1cccc(NC(=O)CSc2nc3ccccc3o2)c1, CCC(=O)Nc1cc(-c2cc3ccccc3oc2=O)ccc1OC, CCC(=O)NC(=S)Nc1ccc(N2CCOCC2)cc1, Cn1c(SCc2ccccc2)nnc1-c1cnccn1, NC(=O)C1(NC(=O)[C@@H]2CC3(CC(c4cccc(NC(=O)[C@@H]5CCC(=O)N5)c4)=NO3)CN2C(=O)c2ccccc2)CC1 (some centres undefined), O=C(Nc1nc2ccc(F)cc2s1)c1ccc(N2CCCC2=O)cc1, Cc1cccc(N2CCN(C(=S)c3ccccc3)CC2)c1, O=C(CSc1nnc(-c2ccccn2)o1)Nc1ccccc1Cl, O=C(NCCSCc1c(F)cccc1Cl)c1ccc(CN2CCOCC2)cc1, Cc1nc(SCC(=O)NC(=O)NC(C)(C)C)nc(C)c1C, Cc1csc(NC(=O)CSc2nnc(-c3ccncc3)o2)n1, CCCc1cc(C(=O)Nc2ccccc2SC)no1, COc1ccc(-c2noc(N3CCCC(C(=O)Nc4ccccc4F)C3)n2)cc1 (centres undefined), Cc1ccc2nc(NC(=O)CCn3cccc3)sc2c1, Cc1nn(CCCC(=O)NCc2ccc(F)cc2)c(C)c1[N+](=O)[O-]
